Active and inactive are the calls of the source.

One test concerns the target Albumin (Bos taurus) (UniProt P02769). The test can be described thus: bovine serum albumin binders on microarray, profiling panel, artefact control for SMM control protein annotation, biochemical, small-molecule microarray, Alexa647 label, 635/667 nm fluorescence (AID 1118).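 Note: score merges 667 nm emission intensity and signal-to-noise per printed compound spot.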 The conditions noted are these: BSA-A647 binding, fluorescence 635 nm, higher = more signal.
A short description of test [1]: small-molecule microarray binders of probe aXIP, primary screen, biochemical, NeuroSMM set, 635/667 nm fluorescence (AID 1119).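 Note: probe is the protein aXip251-270 applied at 1 µg/mL to compound-printed slides; binding of probe to printed compounds measured as 667 nm fluorescence plus signal to noise.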 The conditions noted are these: higher = more signal, called active from +8 up or from −8 down.
Test [2] is described as follows: small-molecule binders of probe aNOTCH3, primary screen, biochemical, small-molecule microarray, 635/667 nm fluorescence (AID 1120).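 Note: probe is a biotin-tagged antibody raised against NOTCH3 rather than NOTCH3 protein; score merges spot fluorescence near 667 nm with spot signal to noise.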 The conditions noted are these: higher = more signal.
The nature of test [3]: small-molecule binders of probe aNOTCH2, primary screen, biochemical, small-molecule microarray, 635/667 nm fluorescence (AID 1121).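 Note: score merges feature fluorescence read at 667 nm with its signal to noise.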 The following applies: higher = more signal.
In test [4] the target is Carbonic anhydrase 2 (Homo sapiens) (UniProt P00918). In words: CAII small-molecule binders, profiling panel, biochemical, small-molecule microarray, Alexa647-labelled CAII (AID 1122). The conditions noted are these: CAII-A647 binding fluorescence, higher = more signal.
Test [5] in a line: COS7 lysate on small-molecule microarray, probe aHis, 635 nm (AID 1123).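 Note: z-score combines 667nm fluorescence intensity with signal-to-noise per printed compound spot.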 The following applies: COS7 cell lysate, fluorescence, higher = more signal.
Test [6] can be described thus: compound binding in COS7 lysate, probe aLAP1, primary screen, cell lysate, small-molecule microarray (AID 1124).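 Note: lysate comes from COS7 cells expressing LAP1 and is applied at 0.3 µg/mL; score merges spot fluorescence near 667 nm with signal-to-noise over triplicate slides.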 The following applies: probe aLAP1, fluorescence, higher = more signal.
The test system of the next test is Sam68 (KHDRBS1). The test can be described thus: Sam68 small-molecule binders, primary screen, biochemical, small-molecule microarray, 635 nm fluorescence (AID 1125).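 Note: score merges 667 nm channel intensity with signal to noise over triplicate slides.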 The following applies: small-molecule microarray binding, higher = more signal.
The subject of test [7] is Chordin-like protein 2 (CHRDL2). The test can be described thus: CHRDL2 small-molecule binders, primary screen, biochemical, small-molecule microarray, 635 nm fluorescence (AID 1126).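 Note: printed compound slides probed with Chrdl2 protein at 4 µg/mL for 1 h at 4 C; score merges 667 nm emission intensity with signal to noise over three replicate slides.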 The following applies: small-molecule microarray binding, fluorescence 635 nm; higher = more signal.
The target of test [8] is Concanavalin-A (Canavalia ensiformis) (UniProt P02866). The test can be described thus: ConA small-molecule binders, primary screen, artefact control for SMM control protein annotation, biochemical, small-molecule microarray, Alexa647 label, 635 nm (AID 1127).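 Note: z combines 667 nm emission intensity with signal-to-noise across three replicate slides.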 The conditions noted are these: ConA-A647 binding fluorescence, higher = more signal.
Sequence of Concanavalin-A (Canavalia ensiformis) (P02866 whole entry, looked up): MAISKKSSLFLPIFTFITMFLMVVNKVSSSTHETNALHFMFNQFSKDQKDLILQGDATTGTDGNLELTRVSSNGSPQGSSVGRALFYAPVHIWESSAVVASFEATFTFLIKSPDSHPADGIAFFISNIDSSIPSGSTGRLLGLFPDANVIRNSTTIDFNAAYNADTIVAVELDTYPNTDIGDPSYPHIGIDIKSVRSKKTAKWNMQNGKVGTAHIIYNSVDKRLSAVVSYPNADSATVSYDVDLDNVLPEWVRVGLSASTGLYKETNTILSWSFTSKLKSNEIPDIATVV
Test [9] is described as follows: anti-His antibody binders, primary screen, artefact control for SMM control protein annotation, biochemical, small-molecule microarray, 635 nm fluorescence (AID 1128).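 Note: score merges feature fluorescence with signal-to-noise for each printed compound spot.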 The following applies: anti-His Alexa647 antibody binding, higher = more signal.
The test system of test [10] is Human papillomavirus type 1a E7 protein (residues 1-88). In words: HPV1a E7 small-molecule binders, primary screen, biochemical, small-molecule microarray, residues 1-88, 635 nm (AID 1129). The following applies: small-molecule microarray binding, fluorescence 635 nm; higher = more signal.
Test [11] addresses Focal adhesion kinase 1 (Homo sapiens) (UniProt Q05397). The test can be described thus: small-molecule microarray binders of FAK, primary screen, biochemical, 635/667 nm fluorescence, BSA, DTT (AID 1130).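 Note: composite of spot emission at 667 nm and signal to noise over triplicate slides.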 The conditions noted are these: PTK2 binding, 635 nm fluorescence, higher = more signal.
Test [12] deals with Fibrinogen (Alexa647-labelled). In words: fibrinogen binders on compound microarrays, profiling panel, artefact control for SMM control-protein annotation, biochemical, small-molecule microarray, 635/667 nm fluorescence (AID 1131).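 Note: z-score merges 667 nm fluorescence with per-spot signal-to-noise over triplicate slides.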 The conditions noted are these: fibrinogen-A647 binding fluorescence, higher = more signal.
Test [13] deals with Follistatin (Homo sapiens) (UniProt P19883). In words: follistatin binders on small-molecule microarrays, primary screen, biochemical, small-molecule microarray, 635/667 nm fluorescence (AID 1132). The conditions noted are these: FST binding, 635 nm fluorescence, higher = more signal.
Sequence of Follistatin (Homo sapiens) (P19883 whole entry, looked up): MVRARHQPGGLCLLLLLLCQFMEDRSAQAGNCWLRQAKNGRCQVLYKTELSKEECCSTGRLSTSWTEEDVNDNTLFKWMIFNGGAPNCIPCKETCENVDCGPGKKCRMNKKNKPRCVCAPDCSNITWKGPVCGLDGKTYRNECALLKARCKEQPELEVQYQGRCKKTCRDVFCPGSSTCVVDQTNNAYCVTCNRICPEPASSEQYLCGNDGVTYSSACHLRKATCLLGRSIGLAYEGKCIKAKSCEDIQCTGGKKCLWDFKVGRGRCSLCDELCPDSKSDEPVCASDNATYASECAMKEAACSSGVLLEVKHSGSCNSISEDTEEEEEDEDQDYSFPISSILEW
Test [14] deals with Fibroblast growth factor 2 (Homo sapiens) (UniProt P09038). In words: FGF2 binders on small-molecule microarrays, primary screen, biochemical, small-molecule microarray, 635/667 nm fluorescence (AID 1133). The conditions noted are these: small-molecule microarray binding, FGF2, fluorescence 635/667; higher = more signal.
Sequence of Fibroblast growth factor 2 (Homo sapiens) (P09038 whole entry, looked up): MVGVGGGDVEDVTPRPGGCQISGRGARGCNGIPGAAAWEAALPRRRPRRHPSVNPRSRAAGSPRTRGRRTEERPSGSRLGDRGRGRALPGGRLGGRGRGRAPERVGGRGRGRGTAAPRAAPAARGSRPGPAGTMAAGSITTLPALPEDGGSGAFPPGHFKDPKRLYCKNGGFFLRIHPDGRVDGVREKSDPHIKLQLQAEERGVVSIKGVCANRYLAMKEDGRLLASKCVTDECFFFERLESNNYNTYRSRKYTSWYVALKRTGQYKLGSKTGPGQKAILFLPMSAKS
Test [15] can be described thus: mitochondrial membrane potential change in A549 cells, profiling panel, cell-based, JC-1 fluorescence, basal, 24 h, 100 nL (AID 1138).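 Note: A549 lung adenocarcinoma cells under basal conditions with no added stimulus; test concentration not given here.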 The following applies: higher = more signal.
The next test relates to Lefty1. The test can be described thus: Lefty1 binders on small-molecule microarrays, primary screen, biochemical, small-molecule microarray, 635/667 nm fluorescence (AID 1139). The following applies: small-molecule microarray binding, fluorescence 635/667; higher = more signal.
Test [16] has as its system wheat germ agglutinin (Triticum aestivum), Alexa647-labelled. In words: wheat germ agglutinin binders on compound microarrays, profiling panel, artefact control for SMM control-protein annotation, biochemical, small-molecule microarray, 635/667 nm fluorescence (AID 1140).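 Note: score merges 667 nm feature emission with signal to noise over triplicate slides.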 The conditions noted are these: WGA-A647 binding, 635 nm fluorescence, higher = more signal.
Test [17] concerns the target Luciferin 4-monooxygenase (Photinus pyralis) (UniProt P08659). In words: firefly luciferase enzyme inhibitors, primary screen, biochemical, luminescence, purified enzyme, 2006 set (AID 1141).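 Note: cell-free assay with purified firefly luciferase at 100 ng per well in PBS; test concentration not given here.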 The following applies: SteadyGlo luminescence, 30 min, higher = more signal, called active from +8 up or from −8 down.

Sequence of Luciferin 4-monooxygenase (Photinus pyralis) (P08659 whole entry, looked up): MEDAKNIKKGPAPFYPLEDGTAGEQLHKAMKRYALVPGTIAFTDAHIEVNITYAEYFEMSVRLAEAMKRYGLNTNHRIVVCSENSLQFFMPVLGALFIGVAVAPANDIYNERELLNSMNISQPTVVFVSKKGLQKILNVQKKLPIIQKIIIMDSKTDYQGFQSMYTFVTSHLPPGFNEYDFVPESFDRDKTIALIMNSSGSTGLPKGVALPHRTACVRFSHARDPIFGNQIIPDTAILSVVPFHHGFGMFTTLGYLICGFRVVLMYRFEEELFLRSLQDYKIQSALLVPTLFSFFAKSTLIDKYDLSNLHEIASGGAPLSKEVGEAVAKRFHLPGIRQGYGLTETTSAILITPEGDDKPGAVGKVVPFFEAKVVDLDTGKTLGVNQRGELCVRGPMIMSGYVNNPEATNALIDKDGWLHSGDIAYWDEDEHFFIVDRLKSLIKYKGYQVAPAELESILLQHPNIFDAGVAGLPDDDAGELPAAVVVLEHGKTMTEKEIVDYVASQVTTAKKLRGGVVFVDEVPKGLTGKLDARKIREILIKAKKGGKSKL
Sequence of Albumin (Bos taurus) (P02769 whole entry, looked up): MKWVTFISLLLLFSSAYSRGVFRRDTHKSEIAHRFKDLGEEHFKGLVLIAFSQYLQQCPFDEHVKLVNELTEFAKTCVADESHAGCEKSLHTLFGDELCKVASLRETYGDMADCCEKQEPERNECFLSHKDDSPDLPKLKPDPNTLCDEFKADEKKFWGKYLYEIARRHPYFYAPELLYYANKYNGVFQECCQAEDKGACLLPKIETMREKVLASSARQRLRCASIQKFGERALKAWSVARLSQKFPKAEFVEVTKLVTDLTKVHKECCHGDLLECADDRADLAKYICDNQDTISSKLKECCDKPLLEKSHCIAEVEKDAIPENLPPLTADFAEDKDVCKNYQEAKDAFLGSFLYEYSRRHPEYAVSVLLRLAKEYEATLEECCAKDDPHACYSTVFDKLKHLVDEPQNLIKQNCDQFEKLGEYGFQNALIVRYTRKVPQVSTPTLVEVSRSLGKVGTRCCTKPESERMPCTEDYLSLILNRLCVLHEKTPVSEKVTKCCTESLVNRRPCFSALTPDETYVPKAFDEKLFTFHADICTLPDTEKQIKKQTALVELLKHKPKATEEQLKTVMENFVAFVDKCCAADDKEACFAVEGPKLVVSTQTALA
Sequence of Focal adhesion kinase 1 (Homo sapiens) (Q05397 whole entry, looked up): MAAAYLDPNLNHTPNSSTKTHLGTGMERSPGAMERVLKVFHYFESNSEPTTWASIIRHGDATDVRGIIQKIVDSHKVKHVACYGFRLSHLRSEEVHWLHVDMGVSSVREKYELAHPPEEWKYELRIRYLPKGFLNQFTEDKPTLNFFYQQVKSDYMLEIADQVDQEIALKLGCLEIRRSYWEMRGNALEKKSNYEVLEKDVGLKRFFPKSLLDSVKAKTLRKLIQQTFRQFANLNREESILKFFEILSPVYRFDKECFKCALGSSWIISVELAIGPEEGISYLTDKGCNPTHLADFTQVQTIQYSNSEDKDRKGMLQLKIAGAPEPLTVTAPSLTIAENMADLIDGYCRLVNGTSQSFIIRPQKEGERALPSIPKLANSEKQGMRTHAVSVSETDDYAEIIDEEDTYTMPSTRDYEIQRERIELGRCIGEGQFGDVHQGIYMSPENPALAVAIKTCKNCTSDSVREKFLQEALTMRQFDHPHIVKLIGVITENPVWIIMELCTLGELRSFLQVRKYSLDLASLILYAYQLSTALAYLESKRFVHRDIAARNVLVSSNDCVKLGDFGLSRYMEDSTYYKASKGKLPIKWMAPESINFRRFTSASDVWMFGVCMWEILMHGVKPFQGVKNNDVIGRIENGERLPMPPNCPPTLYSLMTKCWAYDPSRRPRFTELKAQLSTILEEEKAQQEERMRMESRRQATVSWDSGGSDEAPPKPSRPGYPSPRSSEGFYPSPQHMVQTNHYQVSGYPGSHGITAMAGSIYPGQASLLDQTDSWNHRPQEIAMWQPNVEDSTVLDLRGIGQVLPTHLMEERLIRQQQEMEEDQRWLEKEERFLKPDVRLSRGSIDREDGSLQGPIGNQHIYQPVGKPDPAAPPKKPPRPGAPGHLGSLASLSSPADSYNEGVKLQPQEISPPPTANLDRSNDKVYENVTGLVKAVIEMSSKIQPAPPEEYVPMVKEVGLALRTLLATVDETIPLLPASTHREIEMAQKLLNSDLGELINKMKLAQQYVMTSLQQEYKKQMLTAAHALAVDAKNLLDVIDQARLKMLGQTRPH

As for `NC(=O)NCC#Cc1ccc2c(c1)[C@]1(C(=O)N2)[C@H](c2ccc(O)cc2)N2[C@H](c3ccccc3)[C@H](c3ccccc3)OC(=O)[C@H]2[C@@H]1C(=O)O`, the composite z-score with Albumin (Bos taurus) is 0.43; in test [2] it was -0.725; in [3], -0.281; in [4], 0.241; in [5], 0.547; in test [6], -0.0085. In addition, the composite z-score in the test on Sam68 (KHDRBS1) was -0.0756; in test [7] it was -1.43; in [8], 0.411; in test [9], 0.948; in [10] it was -0.404; in test [11], -0.415. The composite z-score in test [12] is -0.159; in test [13] it was -0.386; in test [14] it was -0.912; in the test with Lefty1 it was -0.283; in test [16] it was -0.142. For the same compound, in test [1], the composite Z-score was 0.619 (inactive). Besides, the z-score in test [15] was -0.61; in test [17], 0.323 (inactive).

In the case of `NC(=O)NCC#Cc1ccc2c(c1)[C@]1(C(=O)N2)[C@H](C(=O)Nc2nc3ccccc3s2)[C@H]2C(=O)O[C@H](c3ccccc3)[C@H](c3ccccc3)N2[C@@H]1c1ccccc1OCCO`, the composite z-score was found to be 0.46 with Albumin (Bos taurus); 1.1 in test [2]; 0.0196 in test [3]; 0.39 in [4]; 2.83 in test [5]; 1.14 in test [6]. For the same compound, the composite z-score worked out at 1.18 in the test on Sam68 (KHDRBS1); 0.277 in [7]; 1.08 in test [8]; 0.678 in [9]; 0.759 in test [10]; 0.997 in test [11]. For the same compound, the composite z-score came to 0.764 in test [12]; 1.22 in test [13]; 0.624 in [14]; 1.34 with Lefty1; 1.1 in test [16]. Besides, in test [1], the composite Z-score was 1.24 (inactive). Also, the z-score in test [15] is -2.46; in [17] it was -0.921 (inactive).

For `C=CC[C@]1(C(=O)NCc2ccccc2)N=C(c2ccc(OCCCO)cc2)O[C@H]1c1ccccc1N=[N+]=[N-]`, the composite z-score with Albumin (Bos taurus) is 0.897; in [2], 0.174; in [3] it was 0.12; in test [4], 0.625; in test [5], 2.68; in test [6] it was 0.727. The composite z-score in the test with Sam68 (KHDRBS1) was 1.34; in test [7], -0.567; in [8], 1.09; in [9], 2.39; in test [10], 1.22; in test [11], 0.618. Besides, the composite z-score in test [12] was 0.971; in [13], 1.23; in test [14], -0.26; in the test on Lefty1, 0.194; in test [16], 1.23. Further, the composite Z-score in test [1] was 1.39 (inactive). The values for the z-score in test [15] and in [17] were 0.34 and -8.88 (active), respectively.

`O=C1O[C@H](c2ccccc2)[C@H](c2ccccc2)N2[C@H]1[C@@H](C(=O)N1CCCCCCC1)[C@]1(C(=O)Nc3ccc(C#CC4=CCCCC4)cc31)[C@H]2c1ccc(OCCO)cc1`: the composite z-score with Albumin (Bos taurus) was 0.833; in test [2], 2.11; in [3], 1.05; in test [4], 0.837; in [5] it was 3.66; in test [6], 1.3. In addition, the composite z-score in the test with Sam68 (KHDRBS1) turned out to be 1.25; in [7], 1.48; in test [8], 1.15; in [9], 2.15; in [10] it was 1.26; in test [11], 3.18. Further, the composite z-score amounted to 0.9 in test [12]; 1.49 in [13]; 0.833 in test [14]; 1.65 in the test on Lefty1; 1.47 in test [16]. Moreover, in test [1], the composite Z-score was 7.2 (inactive). Moreover, the z-score was -1.3 in test [15] and -1.2 (inactive) in [17].

As for `COc1ccc(C(O)C2C=CC3C(=O)N(Cc4ccccc4)C(=O)C3N2n2cnnc2)cc1OCc1ccccc1` (stereo not given), the composite z-score was 0.799 in the test with Albumin (Bos taurus); 0.0493 in [2]; -0.152 in test [3]; 0.771 in test [4]; 1.5 in [5]; -0.276 in test [6]. The composite z-score is 0.953 in the test with Sam68 (KHDRBS1); -0.34 in test [7]; 0.681 in test [8]; -0.259 in test [9]; 0.48 in test [10]; 1.23 in [11]. In addition, the composite z-score in [12] was 0.303; in test [13], 0.319; in test [14], -0.385; in the test on Lefty1, 0.341; in test [16] it was 0.194. Further, in test [1], the composite Z-score is -1.19 (inactive). Also, the z-score in test [15] is -1.03; in test [17], 1.77 (inactive).

For `CCOC(=O)C[C@H]1[C@H](OC(=O)c2ccc(C(=O)c3ccccc3)cc2)[C@@H](NC(=O)c2ccc3ccccc3c2)c2cc(OCCCO)ccc2N1C(=O)Cc1ccc(OC)cc1`, the composite z-score in the test with Albumin (Bos taurus) is 0.638; in test [2], -0.0932; in test [3], -0.149; in [4], 0.009; in test [5], 0.899; in [6], 0.0147. Besides, the composite z-score is 0.484 in the test with Sam68 (KHDRBS1); -0.197 in [7]; 0.114 in test [8]; 0.0204 in test [9]; 0.542 in test [10]; 0.222 in [11]. Besides, the composite z-score in test [12] worked out at 0.424; in test [13], 0.288; in [14] it was 0.115; in the test with Lefty1, 0.199; in [16], 0.398. Further, the composite Z-score in [1] was -0.68 (inactive). In addition, the z-score in test [15] was 0.826; in test [17] it was 0.789 (inactive).

On to `[N-]=[N+]=NCc1ccccc1C[C@]1(C(N)=O)COC(c2ccc(OCCCO)cc2)=N1`, for which the composite z-score in the test with Albumin (Bos taurus) was determined as 0.624; in test [2], 0.0225; in test [3], 0.106; in test [4], 0.656; in [5], 2.24; in [6], 1.29. Also, the composite z-score in the test with Sam68 (KHDRBS1) was 0.48; in test [7], -0.846; in test [8] it was 0.556; in test [9], 0.0064; in test [10], 0.3; in [11], -0.0367. In addition, the composite z-score in [12] came to 0.389; in test [13] it was 1.24; in [14] it was 0.261; in the test on Lefty1, 0.299; in test [16], 0.821. Further, the composite Z-score in test [1] was 0.155 (inactive). The z-score in [15] was 0.564; in [17], -2.06 (inactive).

The values above are taken from PubChem BioAssay.
